# Assay outcomes as filed in PubChem BioAssay.
# BL2 CD40 inh – CD40 pathway inhibition in BL2 cells | BL2 NF-kB luciferase reporter, CD40L-induced, 4 h | AID 1053188 | inhibition, % at 10 µM | 0.94% of 83,000 active;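 active = mean inhibition of at least 50% with a set share of replicates also reaching that level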;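 also: 0% = neutral control wells and 100% = IKK inhibitor VII at 50 µM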
# * marks the source's active call; other numbers are inactive results; [ ] = another dose, or the depositor's remark. Only a selection was taken, and hits are over-represented in it overall.
SMILES,BL2 CD40 inh
COc1cc(C(=O)O[C@H]2CC(C)=CC[C@@]3(C)CC[C@@](O)(C(C)C)[C@H]23)ccc1O,52*
CCCc1c(C(=O)OCC)[nH]c2c1C(=O)CCC2,5
CN1CCN(C(=O)C[C@@H]2CC[C@@H]3[C@H](COc4ccc(NC(=O)C5CCCC5)cc4C(=O)N3C)O2)CC1,5
N#C[C@@H]1[C@H](c2ccc(C#Cc3ccc(F)cc3)cc2)[C@@H](CO)N1C(=O)C1CC1,72*
C[C@@H]1CN(C)C(=O)Cc2cc(N)ccc2O[C@H]1CN(C)C(=O)OC(C)(C)C,-2
O=C(COc1ccc2c(c1)OCO2)Nc1ccc(Cl)cn1,-71
Cc1sc2ncnc(Sc3nnnn3-c3ccccc3)c2c1C,47*
Cc1ccc(C)c(NC(=O)CN(C)C(=O)CSCc2c(C)noc2C)c1,29*
N#C[C@H]1[C@@H](c2ccccc2)[C@H](CO)N1C(=O)c1cccnc1,2
O=C(C[C@H]1C=C[C@H](NC(=O)C2CCC2)[C@@H](CO)O1)NC1CCCCC1,-1[25 µM]
N#C[C@H]1[C@@H](c2ccc(C#Cc3ccc(F)cc3)cc2)[C@H](CO)N1C(=O)C1CCCC1,15
C[C@H]1CN([C@@H](C)CO)C(=O)c2c(c3ccccc3n2C)-c2ccccc2CO[C@@H]1CN(C)C(=O)[C@H]1CCCN1C,-8[25 µM]
N#C[C@@H]1[C@@H](c2ccc(-c3ccncc3)cc2)[C@@H](CO)N1C(=O)C1CCCC1,4
C[C@H](CO)N1C[C@H](C)[C@@H](CN(C)C(=O)Cc2ccccc2)OCCCC[C@H](C)Oc2ccc(NS(C)(=O)=O)cc2C1=O,0[25 µM]
COc1ccc(C(=O)NC2c3ccccc3-c3ccccc32)cc1,14
Cn1nc(C(=O)NNC(=O)c2ccc(Cl)cc2)ccc1=O,0
Cc1ccc(S(=O)(=O)CCC(=O)N(CCCN2CCOCC2)c2nc3ccccc3s2)cc1,96*
C[C@@H]1CN([C@H](C)CO)C(=O)CCCn2cc(nn2)CO[C@@H]1CN(C)C(=O)C1CCCCC1,-3
COc1ccc(-c2cc(-c3ccccc3)c(-c3ccccc3)nn2)cc1,-16
CO[C@@H]1CN(C)C(=O)c2cc(NC(=O)c3nc4ccccc4s3)ccc2OC[C@H](C)N(Cc2cccnc2)C[C@H]1C,9
COc1ccccc1-c1ccc(C2[C@H]3CNC[C@@H]2N3S(=O)(=O)c2ccc(C)cc2)cc1 (some centres not stated),-11
N#C[C@H]1[C@@H](c2ccc(C#Cc3ccc(F)cc3)cc2)[C@H](CO)N1C(=O)Nc1ccc(F)cc1,-12
CCN(Cc1ccccc1)S(=O)(=O)c1ccc(C(=O)N(CCCN(C)C)c2nc3cc(OC)ccc3s2)cc1,52*
CS(=O)(=O)Nc1ccc2c(c1)[C@H]1C[C@H](CC(=O)NC3CCCC3)O[C@H](CO)[C@H]1O2,4[25 µM]
COCCCNC(=O)c1ccc([N+](=O)[O-])c(Cl)c1,21
SMILES,BL2 CD40 inh
c1cncc(-c2nc(-c3ccc4c(c3)OCCO4)cs2)c1,-59
CN1C(=O)c2cc(NS(=O)(=O)c3cccc(F)c3)ccc2OC[C@@H]2O[C@@H](CC(=O)N3CCc4ccccc4C3)CC[C@H]21,-23[25 µM]
O=C(COc1ccc2c(c1)OCO2)Nc1nnc(Cc2ccccc2)s1,12
O=C(C1CCCC1)N1CC[C@H]2[C@H](CO)Nc3ccc(Br)cc3[C@H]21,-7
CNc1ccc(C(=O)c2ccccc2C(=O)O)cc1[N+](=O)[O-],1
CC=Cc1ccc2n(c1=O)C[C@@H]1[C@@H](CO)[C@H](C(=O)NCC(F)(F)F)[C@H]2N1C(=O)CC (mixture of isomers),1[25 µM]
C[C@@H]1CN([C@@H](C)CO)C(=O)CCCn2cc(nn2)CO[C@@H]1CN(C)S(C)(=O)=O,-3[25 µM]
N#C[C@@H]1[C@@H](c2ccc(-c3cccc(F)c3)cc2)[C@@H](CO)N1C(=O)NC1CCCCC1,12
CC=Cc1ccc2n(c1=O)C[C@@H]1[C@@H](CO)[C@H](C(=O)NCC3CC3)N(C(=O)C3CCOCC3)[C@H]21 (mixture of isomers),13[25 µM]
CC(=O)Nc1ncnc2c1c(-c1ccc(Cl)cc1)nn2C(C)(C)C,7
Cc1ccc(-c2nc(N/N=C/c3ccncc3)c3ccccc3n2)cc1,53*
COc1ccc(S(=O)(=O)N(C)C[C@@H]2Oc3ccc(NC(=O)CCN4CCOCC4)cc3CC(=O)N([C@H](C)CO)C[C@H]2C)cc1,4[25 µM]
CCCCCCCC[n+]1cccc2c3ccccc3ccc21,93*
C[C@@H]1CN([C@H](C)CO)C(=O)c2ccccc2-c2ccccc2CO[C@H]1CN(C)C(=O)Nc1ccnc(N2CCOCC2)c1,-12[25 µM]
COC(=O)Nc1ccc(NC(C)=O)cc1,3
N#C[C@H]1[C@H](c2ccc(C#Cc3ccccc3F)cc2)[C@@H](CO)N1C(=O)C1CCC1,62*
O=C(C1CCCC1)N1CC(=O)N2[C@@H](CO)[C@H](c3ccc(C#Cc4cccc(F)c4)cc3)[C@@H]2C1,3
Cc1noc(C)c1C(=O)N(C)C[C@@H]1OCc2ccccc2-c2c(n(C)c3ccccc23)C(=O)N([C@@H](C)CO)C[C@@H]1C,-8
CSc1nsc(SC)c1C(N)=O,78*
